# Laboratory results published in PubChem BioAssay (EPA / NIEHS).
# Activity calls are given as the source filed them. Rule for the calls: active = hit-call score of the fitted dose curve at least 0.9, where 1 is the maximum; inactive = score below 0.9.
# Key:
# [1] = CEETOX_H295R_PROG: CeeTox H295R High-throughput Steroidogenesis Assay for Progesterone (PROG) (AID 2283442); settings: actives raise or lower the signal;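 for AC50: human H295R adrenal cells primed with 10 µM forskolin before dosing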
# Outline: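 Progesterone secreted by human H295R cells was measured by LC-MS/MS following 48 h chemical exposure at 0.1% DMSO, preceded by 48 h forskolin (10 uM) stimulation. Same-well MTT viability; cytotoxic concentrations diluted 10- or 100-fold and retested.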
# [2] = read-out: Tumor necrosis factor receptor superfamily member 6 (Homo sapiens) (UniProt P25445); assay: LTEA_HepaRG_FAS: Life Technologies and Expression Analysis (LTEA) Assay for Fas cell surface death receptor (FAS) using HepaRG (AID 2283447); settings: mRNA level, 48 h; actives raise or lower the signal
# Outline: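 Differentiated HepaRG cells in serum-free induction medium were exposed 48 h to 8 half-log concentrations up to 100 uM in 0.5% DMSO, in duplicate. FAS mRNA was measured by qRT-PCR normalised to ACTB, GAPDH and POLR2A; bidirectional fit versus DMSO.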
# [3] = read-out: Fatty acid synthase (Homo sapiens) (UniProt P49327); assay: LTEA_HepaRG_FASN: Life Technologies and Expression Analysis (LTEA) Assay for Fatty Acid Synthase (FASN) using HepaRG (AID 2283448); settings: mRNA level, 48 h; actives raise or lower the signal
# Outline: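 Differentiated human HepaRG cells were exposed for 48 h in serum-free induction medium to eight half-log concentrations up to 100 uM in 0.5% DMSO, in duplicate. FASN mRNA was quantified by TaqMan qRT-PCR, normalized to ACTB/GAPDH/POLR2A, and fitted bidirectionally against DMSO.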
# [4] = read-out: Cyclin D2 (CCND2), CCND2 (gene 894); assay: LTEA_HepaRG_CCND2: Life Technologies and Expression Analysis (LTEA) Assay for Cyclin D2 (CCND2) using HepaRG (AID 2283449); settings: mRNA level, 48 h; actives raise or lower the signal;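 note: CCND2 transcript measured by TaqMan qRT-PCR and normalised to three housekeeping genes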
# Outline: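 Chemicals in 0.5% DMSO, eight half-log concentrations from 100 uM top, were applied in duplicate for 48 h to human HepaRG cells in serum-free induction medium. CCND2 mRNA by TaqMan qRT-PCR, normalised to ACTB/GAPDH/POLR2A; bidirectional fit versus DMSO.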
# [5] = read-out: Cyclin Dependent Kinase Inhibitor 1A (CDKN1A), CDKN1A (gene 1026); assay: LTEA_HepaRG_CDKN1A: Life Technologies and Expression Analysis (LTEA) Assay for Cyclin Dependent Kinase Inhibitor 1A (CDKN1A) using HepaRG (AID 2283450); settings: mRNA level, 48 h; actives raise or lower the signal
# Outline: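 Expression quantified by Fluidigm qRT-PCR with ACTB, GAPDH and POLR2A normalization, fitted bidirectionally against 0.5% DMSO. Cells: HepaRG, plated 48 h then treated 48 h in serum-free induction medium, top concentration 100 uM with half-log dilutions.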
# [6] = read-out: Cyclin D1 (CCND1), CCND1 (gene 595); assay: LTEA_HepaRG_CCND1: Life Technologies and Expression Analysis (LTEA) Assay for Cyclin D1 (CCND1) using HepaRG (AID 2283451); settings: mRNA level, 48 h; actives raise or lower the signal
# Outline: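 Expression of CCND1 was quantified by qRT-PCR on Fluidigm arrays using ACTB, GAPDH and POLR2A as reference genes. HepaRG cultures, plated 48 h beforehand, were dosed for 48 h at up to 100 uM (half-log, 8 points) in 0.5% DMSO.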
# [7] = read-out: catalase (CAT), CAT (gene 847); assay: LTEA_HepaRG_CAT: Life Technologies and Expression Analysis (LTEA) Assay for catalase (CAT) using HepaRG (AID 2283452); settings: mRNA level, 48 h; actives raise or lower the signal
# Outline: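 HepaRG cells in serum-free induction medium, 0.5% DMSO vehicle, exposed 48 h in duplicate over 8 half-log concentrations from 100 uM. CAT mRNA measured by qRT-PCR, normalized to ACTB, GAPDH, POLR2A; bidirectional fit versus DMSO.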
# [8] = read-out: flavin-containing dimethylaniline monooxygenases 3 (FMO3), FMO3 (gene 2328); assay: LTEA_HepaRG_FMO3: Life Technologies and Expression Analysis (LTEA) Assay for flavin-containing dimethylaniline monooxygenases 3 (FMO3) using HepaRG (AID 2283453); settings: mRNA level, 48 h; actives raise or lower the signal
# Outline: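 HepaRG, 48 h exposure, 8-pt half-log series from 100 uM, 0.5% DMSO vehicle, duplicates; FMO3 transcript by Fluidigm TaqMan qRT-PCR, housekeeping-normalized; gain/loss fit vs DMSO.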
# [9] = read-out: Cytochrome P450 (CYP1A1), CYP1A1 (gene 1543); assay: LTEA_HepaRG_CYP1A1: Life Technologies and Expression Analysis (LTEA) Assay for Cytochrome P450 (CYP1A1) using HepaRG (AID 2283454); settings: mRNA level, 48 h; actives raise or lower the signal
# Outline: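 CYP1A1 transcript levels measured by Fluidigm qRT-PCR against three housekeeping genes, 48 h after chemical dosing of human HepaRG cells (highest concentration 100 uM, half-log steps, 0.5% DMSO vehicle). Gain or loss of signal fitted relative to DMSO.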
# [10] = read-out: CFLAR gene, CFLAR (gene 8837); assay: LTEA_HepaRG_CFLAR: Life Technologies and Expression Analysis (LTEA) Assay for CFLAR gene using HepaRG (AID 2283455); settings: mRNA level, 48 h; actives raise or lower the signal
# Outline: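 Differentiated HepaRG cells in serum-free induction medium were exposed 48 h in duplicate to eight half-log concentrations up to 100 uM in 0.5% DMSO; mRNA measured by TaqMan qRT-PCR, normalized to ACTB, GAPDH, POLR2A; bidirectional fitting versus DMSO.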
# [11] = read-out: Forkhead box O1 (FOXO1), FOXO1 (gene 2308); assay: LTEA_HepaRG_FOXO1: Life Technologies and Expression Analysis (LTEA) Assay for Forkhead box O1 (FOXO1) using HepaRG (AID 2283456); settings: mRNA level, 48 h; actives raise or lower the signal
# Outline: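 Differentiated HepaRG cells, in serum-free induction medium with 0.5% DMSO, exposed 48 h in duplicate to 8-point half-log series from 100 uM. FOXO1 mRNA measured by TaqMan qRT-PCR, normalized to ACTB, GAPDH, POLR2A; bidirectional fit versus DMSO.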
# [12] = read-out: Forkhead box O3 (FOXO3), FOXO3 (gene 2309); assay: LTEA_HepaRG_FOXO3: Life Technologies and Expression Analysis (LTEA) Assay for Forkhead box O3 (FOXO3) using HepaRG (AID 2283459); settings: mRNA level, 48 h; actives raise or lower the signal
# Outline: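 Differentiated human HepaRG cells, 48 h post-plating, exposed in duplicate for 48 h in serum-free induction medium; 8-point half-log series from 100 uM in 0.5% DMSO. FOXO3 mRNA by TaqMan qRT-PCR, normalized to ACTB/GAPDH/POLR2A; bidirectional fit versus DMSO.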
# [13] = read-out: ABC Transporter (ABCB1), ABCB1 (gene 5243); assay: LTEA_HepaRG_ABCB1: Life Technologies and Expression Analysis (LTEA) Assay for ABC Transporter (ABCB1) using HepaRG (AID 2283460); settings: mRNA level, 48 h; actives raise or lower the signal
# Outline: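 HepaRG cells exposed in duplicate for 48 h in serum-free induction medium to eight half-log concentrations up to 100 uM in 0.5% DMSO. ABCB1 mRNA quantified by qRT-PCR, normalised to ACTB, GAPDH and POLR2A; fitted bidirectionally versus DMSO.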
# [14] = read-out: growth arrest and DNA damage 45 (GADD45B), GADD45B (gene 4616); assay: LTEA_HepaRG_GADD45B: Life Technologies and Expression Analysis (LTEA) Assay for growth arrest and DNA damage 45 (GADD45B) using HepaRG (AID 2283461); settings: mRNA level, 48 h; actives raise or lower the signal
# Outline: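 Transcript level quantified by Fluidigm TaqMan qRT-PCR with three housekeeping genes for normalization, analyzed for up- or down-regulation against 0.5% DMSO. HepaRG cultures dosed 48 h at eight half-log concentrations up to 100 uM, duplicates.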
# [15] = read-out: ABC Transporter (ABCC3), ABCC3 (gene 8714); assay: LTEA_HepaRG_ABCC3: Life Technologies and Expression Analysis (LTEA) Assay for ABC Transporter (ABCC3) using HepaRG (AID 2283462); settings: mRNA level, 48 h; actives raise or lower the signal
# Outline: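 Transcript level by TaqMan qRT-PCR, normalised to three housekeeping genes, fitted in both directions relative to vehicle. Chemicals tested in duplicate at eight half-log concentrations up to 100 uM for 48 h on HepaRG cells (0.5% DMSO).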
# [16] = read-out: ABC Transporter (ABCB11), ABCB11 (gene 8647); assay: LTEA_HepaRG_ABCB11: Life Technologies and Expression Analysis (LTEA) Assay for ABC Transporter (ABCB11) using HepaRG (AID 2283463); settings: mRNA level, 48 h; actives raise or lower the signal
# Outline: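 Differentiated human HepaRG cells in serum-free induction medium, dosed in duplicate for 48 h. Eight-point half-log series from 100 uM in 0.5% DMSO; ABCB11 mRNA by qRT-PCR, normalized to ACTB, GAPDH, POLR2A, fitted bidirectionally versus DMSO.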
# [17] = read-out: ABC Transporter (ABCC2), ABCC2 (gene 1244); assay: LTEA_HepaRG_ABCC2: Life Technologies and Expression Analysis (LTEA) Assay for ABC Transporter (ABCC2) using HepaRG (AID 2283464); settings: mRNA level, 48 h; actives raise or lower the signal
# Outline: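 Endpoint is ABCC2 transcript level from qRT-PCR, normalized to three housekeeping genes and fitted bidirectionally relative to DMSO. Human HepaRG cells received test chemical for 48 h at up to 100 uM (8 points, half-log steps, 0.5% DMSO), duplicate wells.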
# [18] = read-out: Broad substrate specificity ATP-binding cassette transporter ABCG2 (Homo sapiens) (UniProt Q9UNQ0); assay: LTEA_HepaRG_ABCG2: Life Technologies and Expression Analysis (LTEA) Assay for ABC Transporter (ABCG2) using HepaRG (AID 2283465); settings: mRNA level, 48 h; actives raise or lower the signal
# Outline: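 Differentiated HepaRG cells were exposed for 48 h in serum-free induction medium to 8 half-log concentrations, top 100 uM, in 0.5% DMSO. ABCG2 mRNA was measured by qRT-PCR, normalized to ACTB, GAPDH and POLR2A, with bidirectional fitting versus DMSO.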
# [19] = read-out: growth arrest and DNA damage 45 (GADD45A), GADD45A (gene 1647); assay: LTEA_HepaRG_GADD45A: Life Technologies and Expression Analysis (LTEA) Assay for growth arrest and DNA damage 45 (GADD45A) using HepaRG (AID 2283458); settings: mRNA level, 48 h; actives raise or lower the signal
# Outline: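 Differentiated HepaRG cells were exposed in duplicate for 48 h in serum-free induction medium to 8-point half-log concentrations up to 100 uM in 0.5% DMSO. GADD45A mRNA was measured by TaqMan qRT-PCR, normalized to ACTB, GAPDH and POLR2A, with bidirectional fitting versus DMSO.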
# Chain of Fatty acid synthase (Homo sapiens) (P49327 whole entry, looked up): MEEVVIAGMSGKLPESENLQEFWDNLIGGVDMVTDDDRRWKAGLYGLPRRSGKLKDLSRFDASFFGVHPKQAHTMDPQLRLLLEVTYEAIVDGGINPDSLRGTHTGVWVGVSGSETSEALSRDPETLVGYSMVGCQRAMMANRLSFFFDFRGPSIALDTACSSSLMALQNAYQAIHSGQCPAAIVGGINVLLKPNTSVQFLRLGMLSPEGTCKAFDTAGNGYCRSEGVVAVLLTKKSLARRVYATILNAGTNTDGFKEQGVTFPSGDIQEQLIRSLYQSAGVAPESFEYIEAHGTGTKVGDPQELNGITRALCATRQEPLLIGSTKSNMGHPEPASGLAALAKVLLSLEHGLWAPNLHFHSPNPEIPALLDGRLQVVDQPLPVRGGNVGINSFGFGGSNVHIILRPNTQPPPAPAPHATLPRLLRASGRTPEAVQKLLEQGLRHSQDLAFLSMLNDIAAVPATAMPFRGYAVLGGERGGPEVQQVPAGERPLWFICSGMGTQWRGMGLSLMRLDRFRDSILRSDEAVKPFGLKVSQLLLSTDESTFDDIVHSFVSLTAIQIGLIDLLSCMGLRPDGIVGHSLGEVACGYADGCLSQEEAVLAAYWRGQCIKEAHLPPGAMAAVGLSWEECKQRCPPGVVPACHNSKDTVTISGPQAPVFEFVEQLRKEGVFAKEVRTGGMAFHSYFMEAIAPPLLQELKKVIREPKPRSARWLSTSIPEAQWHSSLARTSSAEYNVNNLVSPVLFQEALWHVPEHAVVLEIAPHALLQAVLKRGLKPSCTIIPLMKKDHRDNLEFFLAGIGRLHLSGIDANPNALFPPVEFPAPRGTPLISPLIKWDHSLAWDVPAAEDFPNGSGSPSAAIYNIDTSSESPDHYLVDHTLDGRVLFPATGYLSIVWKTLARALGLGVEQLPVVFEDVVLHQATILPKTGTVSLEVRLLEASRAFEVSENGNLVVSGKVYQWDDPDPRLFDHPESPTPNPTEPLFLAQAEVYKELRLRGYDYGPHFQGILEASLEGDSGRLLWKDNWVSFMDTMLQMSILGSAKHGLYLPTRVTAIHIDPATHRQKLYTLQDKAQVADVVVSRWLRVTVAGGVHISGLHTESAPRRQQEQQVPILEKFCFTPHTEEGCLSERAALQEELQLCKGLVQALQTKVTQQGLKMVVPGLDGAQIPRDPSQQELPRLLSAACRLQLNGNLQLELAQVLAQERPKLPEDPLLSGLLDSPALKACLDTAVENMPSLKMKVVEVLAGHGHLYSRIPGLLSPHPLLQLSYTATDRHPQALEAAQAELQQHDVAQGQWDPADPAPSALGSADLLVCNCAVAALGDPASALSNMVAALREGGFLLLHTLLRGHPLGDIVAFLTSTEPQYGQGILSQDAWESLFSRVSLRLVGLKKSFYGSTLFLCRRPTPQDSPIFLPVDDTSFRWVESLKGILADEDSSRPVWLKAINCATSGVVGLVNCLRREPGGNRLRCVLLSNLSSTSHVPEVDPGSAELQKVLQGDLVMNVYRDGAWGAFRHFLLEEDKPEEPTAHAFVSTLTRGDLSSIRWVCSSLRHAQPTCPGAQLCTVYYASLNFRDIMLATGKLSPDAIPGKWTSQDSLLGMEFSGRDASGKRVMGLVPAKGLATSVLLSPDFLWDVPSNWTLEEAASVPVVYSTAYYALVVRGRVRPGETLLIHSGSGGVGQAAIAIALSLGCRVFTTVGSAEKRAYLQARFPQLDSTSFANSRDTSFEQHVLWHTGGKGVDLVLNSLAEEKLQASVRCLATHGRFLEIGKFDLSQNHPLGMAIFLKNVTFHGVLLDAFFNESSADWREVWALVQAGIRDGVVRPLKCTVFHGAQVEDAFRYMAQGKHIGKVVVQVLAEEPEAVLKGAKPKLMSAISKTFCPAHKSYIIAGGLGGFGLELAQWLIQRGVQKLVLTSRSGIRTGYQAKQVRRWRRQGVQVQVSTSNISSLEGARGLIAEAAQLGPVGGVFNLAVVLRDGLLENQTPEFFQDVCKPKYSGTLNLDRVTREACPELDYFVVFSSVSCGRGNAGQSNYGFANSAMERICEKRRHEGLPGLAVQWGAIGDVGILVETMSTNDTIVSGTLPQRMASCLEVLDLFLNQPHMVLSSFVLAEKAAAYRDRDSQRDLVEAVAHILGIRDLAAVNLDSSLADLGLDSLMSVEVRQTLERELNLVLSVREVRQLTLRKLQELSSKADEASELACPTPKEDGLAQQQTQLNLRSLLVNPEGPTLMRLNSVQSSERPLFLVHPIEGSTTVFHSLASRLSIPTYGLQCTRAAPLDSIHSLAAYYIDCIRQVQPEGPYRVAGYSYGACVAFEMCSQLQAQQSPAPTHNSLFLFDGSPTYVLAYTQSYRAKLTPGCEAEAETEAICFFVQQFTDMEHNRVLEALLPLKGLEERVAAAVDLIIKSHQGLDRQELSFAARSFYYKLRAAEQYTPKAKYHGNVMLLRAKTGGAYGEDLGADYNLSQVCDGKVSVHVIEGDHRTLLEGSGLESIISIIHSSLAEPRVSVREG
# Chain of Broad substrate specificity ATP-binding cassette transporter ABCG2 (Homo sapiens) (Q9UNQ0 whole entry, looked up): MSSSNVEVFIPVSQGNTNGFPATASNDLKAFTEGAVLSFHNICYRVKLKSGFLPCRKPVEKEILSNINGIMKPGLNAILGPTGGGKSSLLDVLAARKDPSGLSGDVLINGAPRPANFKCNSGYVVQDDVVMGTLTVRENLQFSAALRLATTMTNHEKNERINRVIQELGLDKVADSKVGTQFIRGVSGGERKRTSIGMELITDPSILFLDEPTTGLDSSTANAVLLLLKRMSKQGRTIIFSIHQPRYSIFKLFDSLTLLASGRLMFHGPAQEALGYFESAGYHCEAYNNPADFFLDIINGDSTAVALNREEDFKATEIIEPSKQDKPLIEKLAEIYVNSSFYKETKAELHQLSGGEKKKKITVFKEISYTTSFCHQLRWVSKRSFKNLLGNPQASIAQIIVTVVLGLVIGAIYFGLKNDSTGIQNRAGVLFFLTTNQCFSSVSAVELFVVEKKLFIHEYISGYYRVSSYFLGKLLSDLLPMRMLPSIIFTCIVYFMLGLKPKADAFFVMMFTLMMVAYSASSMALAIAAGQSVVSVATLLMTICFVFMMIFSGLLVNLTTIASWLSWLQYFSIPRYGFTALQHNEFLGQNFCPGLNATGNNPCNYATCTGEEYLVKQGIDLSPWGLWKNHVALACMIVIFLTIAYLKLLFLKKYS
smiles,measurement,setting,value
CCOc1cccc(C2(N3CCN(c4ccccc4)CC3)CCC(C)CC2)c1 (centres undefined),AC50,[1],35.5 µM (active)
same,outcome,[2],inactive
same,outcome,[3],inactive
same,outcome,[4],inactive
same,outcome,[5],inactive
same,outcome,[6],inactive
same,outcome,[7],inactive
same,outcome,[8],inactive
same,AC50,[9],35.9 µM (active)
same,outcome,[10],inactive
same,outcome,[11],inactive
same,outcome,[12],inactive
same,outcome,[13],inactive
same,outcome,[14],inactive
same,outcome,[15],inactive
same,outcome,[16],inactive
same,outcome,[17],inactive
same,outcome,[18],inactive
c1ccc(NNc2ccccc2)cc1,outcome,[1],inactive
same,outcome,[2],inactive
same,outcome,[3],inactive
same,outcome,[4],inactive
same,outcome,[5],inactive
same,outcome,[6],inactive
same,outcome,[7],inactive
same,outcome,[8],inactive
same,AC50,[9],31.6 µM (active)
same,outcome,[10],inactive
same,outcome,[11],inactive
same,outcome,[19],inactive
same,outcome,[12],inactive
same,outcome,[13],inactive
same,AC50,[14],50 µM (active)
same,outcome,[15],inactive
same,outcome,[16],inactive
same,outcome,[17],inactive
same,outcome,[18],inactive
CCCCCCCCCCCCCN1CC(C)OC(C)C1 (centres undefined),AC50,[1],8.46 µM (active)
same,outcome,[2],inactive
same,outcome,[3],inactive
same,outcome,[4],inactive
same,outcome,[5],inactive
same,outcome,[6],inactive
same,outcome,[7],inactive
same,outcome,[8],inactive
same,AC50,[9],50 µM (active)
same,outcome,[10],inactive
same,outcome,[11],inactive
same,outcome,[12],inactive
same,outcome,[13],inactive
same,outcome,[14],inactive
same,outcome,[15],inactive
same,outcome,[17],inactive
same,outcome,[18],inactive
